# Laboratory results from PubChem BioAssay (NCATS).
# Results filed as inconclusive are left out. Entries that show only a call come without a potency. The source made the active and inactive calls. Calls come from the whole dose curve; as a rule, active = well fitted curve in the direction sought with a large enough effect; inconclusive = small, poorly fitted or top-dose-only effect, or another doubt; inactive = no such curve, though single readings can be large; an effect the other way counts as inactive or inconclusive.
# Key:
# [1] = qHTS of pediatric cancer cell lines to identify multiple opportunities for drug repurposing: Primary screen for SK-N-MC cells (AID 1347093); note: potency is the fitted concentration of half-maximal effect
# Method in brief: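 Metabolically active cells were quantified by ATP-dependent luminescence (CellTiter-Glo, 15 min at room temperature) following 48 h treatment. Cells had been plated at 500-1,000 per well and settled for 5 h beforehand.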
# [2] = qHTS of pediatric cancer cell lines to identify multiple opportunities for drug repurposing: Primary screen for BT-37 cells (AID 1347094); note: potency is the fitted concentration of half-maximal effect
# Method in brief: (§1)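 Quantitative HTS format: each compound titrated (MIPE 11 points from 0.78 nM, NPC 8 points from 0.59 nM) onto cells plated 5 hours earlier. After 48 h at 37 degrees C, CellTiter-Glo luminescence was recorded.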
# [3] = qHTS of pediatric cancer cell lines to identify multiple opportunities for drug repurposing: Primary screen for NB-EBc1 cells (AID 1347095); note: potency is the fitted concentration of half-maximal effect
# Method in brief: as §1
# [4] = qHTS of pediatric cancer cell lines to identify multiple opportunities for drug repurposing: Primary screen for Saos-2 cells (AID 1347097); note: nearly all actives have a fitted effect of over 40% in size; note: potency is the fitted concentration of half-maximal effect
# Method in brief: as §1
# [5] = qHTS of pediatric cancer cell lines to identify multiple opportunities for drug repurposing: Primary screen for SK-N-SH cells (AID 1347098); note: nearly all actives have a fitted effect of over 65% in size; note: potency is the fitted concentration of half-maximal effect
# Method in brief: (§2)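 Cells (500-1,000/well) rested 5 h, then received compounds for 48 h; metabolically active cells were measured by CellTiter-Glo luminescence. Final concentrations spanned up to 46 µM (MIPE, 11-point) or 0.59 nM-46 µM (NPC, 8-point) in primary screens, 11-point in follow-ups.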
# [6] = qHTS of pediatric cancer cell lines to identify multiple opportunities for drug repurposing: Primary screen for NB1643 cells (AID 1347099); note: nearly all actives have a fitted effect of over 50% in size; note: potency is the fitted concentration of half-maximal effect
# Method in brief: as §1
# [7] = qHTS of pediatric cancer cell lines to identify multiple opportunities for drug repurposing: Primary screen for LAN-5 cells (AID 1347100); note: potency is the fitted concentration of half-maximal effect
# Method in brief: (§3)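 Cells (500-1,000/well) in growth media were settled 5 h at 37 degrees C, then given compounds for 48 h. Viability was read as CellTiter-Glo luminescence. Primary runs used MIPE at 11 points (0.78 nM-46 µM) and NPC at 8 points (0.59 nM-46 µM); follow-ups used 11 points.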
# [8] = qHTS of pediatric cancer cell lines to identify multiple opportunities for drug repurposing: Primary screen for BT-12 cells (AID 1347101); note: nearly all actives have a fitted effect of over 25% in size; note: potency is the fitted concentration of half-maximal effect
# Method in brief: as §2
# [9] = qHTS of pediatric cancer cell lines to identify multiple opportunities for drug repurposing: Primary screen for Rh18 cells (AID 1347102); note: nearly all actives have a fitted effect of over 65% in size; note: potency is the fitted concentration of half-maximal effect
# Method in brief: as §3
# [10] = qHTS of pediatric cancer cell lines to identify multiple opportunities for drug repurposing: Primary screen for U-2 OS cells (AID 1347096); note: nearly all actives have a fitted effect of over 50% in size
# Method in brief: as §3
SMILES,Potency [1],Potency [2],Potency [3],Potency [4],Potency [5],Potency [6],Potency [7],Potency [8],Potency [9],Potency [10]
CO[C@H]1CCC(O[C@H]2C[C@H]([C@]3(C)CC[C@]4(C[C@H](O)[C@@H](C)[C@@H]([C@@H](C)C=C(C)C(=O)[C@H](C)C[C@H](C)C(=O)O)O4)O3)O[C@]3(O[C@@H]([C@H]4O[C@@](O)(CO)[C@H](C)C[C@H]4C)C[C@H]3C)[C@H]2C)O[C@H]1C (some centres undefined),187 nM (active),344 nM (active),209 nM (active),2640 nM (active),30400 nM (active),1050 nM (active),372 nM (active),273 nM (active),2960 nM (active),–
Cc1ccccc1-n1c(Cn2ncc3c(N)ncnc32)nc2cccc(C)c2c1=O,13.2 nM (active),8.6 nM (active),93.5 nM (active),8.3 nM (active),–,–,–,12.2 nM (active),–,inactive
CC(C)(C)[C@]1(O)C[C@@H]2OC(=O)C[C@@]23C(=O)O[C@@H]2OC(=O)[C@H](O)C213 (some centres undefined),inactive,inactive,inactive,inactive,–,inactive,inactive,–,inactive,inactive
CC[C@@H](C(N)=O)N1CCCC1=O,26400 nM (active),inactive,inactive,inactive,–,–,inactive,–,–,inactive
CCNC(=O)C[C@@H]1N=C(c2ccc(Cl)cc2)c2cc(OC)ccc2-n2c(C)nnc21,1320 nM (active),7690 nM (active),10500 nM (active),4690 nM (active),–,1050 nM (active),2350 nM (active),–,–,–
O=C(Nc1ccncc1)C(=O)c1cn(Cc2ccc(Cl)cc2)c2ccccc12,66.2 nM (active),217 nM (active),26.4 nM (active),37.2 nM (active),–,–,–,–,inactive,–
O=C(Nc1ccccc1-c1ccc(Cl)cc1)c1cccnc1Cl,inactive,inactive,–,inactive,inactive,inactive,inactive,inactive,–,inactive
COc1ccc2c(c[n+](C)c3c4cc5c(cc4ccc23)OCO5)c1OC,5900 nM (active),17200 nM (active),5260 nM (active),9350 nM (active),12100 nM (active),7430 nM (active),8330 nM (active),24300 nM (active),8330 nM (active),–
CC(C)(C)C(O)C(Oc1ccc(Cl)cc1)n1cncn1 (centres undefined),1 nM (active),inactive,inactive,–,–,inactive,inactive,–,inactive,inactive
c1cc2c(cc1[C@H]1OC[C@H]3[C@H]1CO[C@H]3c1ccc3c(c1)OCO3)OCO2,inactive,inactive,inactive,inactive,–,inactive,inactive,–,inactive,inactive
C[C@]12CC[C@@H]3[C@@H](CCC4=CC(=O)CC[C@@H]43)[C@@H]1CC[C@@H]2OC(=O)CCc1ccccc1,inactive,inactive,inactive,18700 nM (active),–,–,–,inactive,inactive,inactive
COc1ccc(N(C(=O)Oc2c(C)cccc2C)c2ccnc(Nc3ccc(N4CCN(C)CC4)cc3)n2)c(OC)c1,1320 nM (active),15300 nM (active),8330 nM (active),–,242 nM (active),–,1480 nM (active),–,inactive,inactive
O=C(Oc1ccc([N+](=O)[O-])cc1)N1CCN(Cc2cccc(Oc3ccccc3)c2)CC1,18700 nM (active),inactive,inactive,–,–,–,inactive,–,inactive,inactive
O=[N+]([O-])/N=C1\NCCN1Cc1ccc(Cl)nc1,inactive,inactive,inactive,–,inactive,inactive,inactive,–,inactive,inactive
C[C@]12CCC(=O)C(O)=C1CC[C@@H]1[C@H]3CCC(=O)[C@@]3(C)CC[C@@H]12,inactive,inactive,inactive,–,inactive,–,inactive,–,inactive,inactive
CC1=NN=C(c2ccc(N)cc2)c2cc3c(cc2C1)OCO3,inactive,inactive,inactive,inactive,–,–,inactive,inactive,–,inactive
COC[C@H]1OC(=O)c2coc3c2[C@@]1(C)C1=C(C3=O)[C@@H]2CC[C@H](O)[C@@]2(C)C[C@@H]1OC(C)=O,296 nM (active),6850 nM (active),526 nM (active),2090 nM (active),27100 nM (active),–,2640 nM (active),–,4690 nM (active),–
C[C@]12CC[C@H]3[C@@H](CCC4=CC(=O)CC[C@@]43C)[C@H]1CC[C@H]2OC(=O)CCC1CCCC1,11800 nM (active),inactive,inactive,–,–,inactive,inactive,inactive,inactive,inactive
CC(N[C@H]1C[C@H]1c1ccccc1)c1ccc2c(c1)OCCO2 (some centres undefined),inactive,inactive,inactive,inactive,–,inactive,inactive,inactive,inactive,inactive
O=S(=O)(O)C(F)(F)C(F)(F)C(F)(F)C(F)(F)F,inactive,inactive,inactive,–,inactive,inactive,inactive,inactive,inactive,inactive
Clc1ccccc1C(c1ccccc1)(c1ccccc1)n1cccn1,inactive,inactive,–,inactive,inactive,–,inactive,inactive,–,inactive
